{
  "source": "the supplement of paper PMC6555819",
  "data": [
    {"system": "RXRa DBDmut IVT, anti-RXR (DBD mutation: RXRa K156A/R161A, NR concentration 90 nM)", "test": "PBM binding z-score (relative to random genomic background probes); higher = stronger binding; sequences stand for … in GC…GCGATTGACAGCGTAGAATGAAGG", "in_short": "(§1)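 For binding z-scores, the reference was random background probes on custom Agilent 4×180K protein-binding microarrays. These arrays were incubated 1 h with ligand-free nuclear receptor dimers in PBS pH 7.4, 2% milk, 0.02% Triton X-100, 1 mM DTT, 0.2 mg/mL BSA and 0.4 mg/ml salmon testes DNA. Fluorescence was scanned after antibody detection of each partner (one per run) and regression-normalized.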", "values": [
      {"sequence": "CCAGACAGGTGAGAAGGTCACTCAGCCTCGATTA", "PBM binding z-score": 0.8},
      {"sequence": "ATAGGTAGGTTATCGGGTCATTCAGTTTGCGCAT", "PBM binding z-score": 1.53},
      {"sequence": "CCCTACGGGTCAAGGTTATAGCACGGGTGGTACG", "PBM binding z-score": 0.145},
      {"sequence": "ATCGAAATGTCGACGAGGTGAGTATACACCGTTT", "PBM binding z-score": -0.0108},
      {"sequence": "ATACCAAGGTGATCGTGAGGTCGTTGAGACTAAC", "PBM binding z-score": 0.611},
      {"sequence": "CCGACTGGGGCAAAGGTTAGCATACTCAGTACGA", "PBM binding z-score": 0.057},
      {"sequence": "CCTTACGGGTCACTGACAGGGTATAGCATTTGGA", "PBM binding z-score": 1.26},
      {"sequence": "CGTCTAAGGTCAATGCTAGGTCAGTGAAAGCATT", "PBM binding z-score": 3.82},
      {"sequence": "ATCGAAAGGTCGTGAGGTGAGTATGCAGAAAGGC", "PBM binding z-score": 1.02},
      {"sequence": "CCTGCTAGGTCATGATCAGCTAATCTACAGTATG", "PBM binding z-score": 1.65},
      {"sequence": "ATCTCTAGGTCACAAGTTCAGTGAAAGAGAGGAC", "PBM binding z-score": 2.17},
      {"sequence": "TAGCCTAGGTCATTCATGGGCCAGTATAGAAAGC", "PBM binding z-score": 1.84},
      {"sequence": "AGAACGAGTGCACGCTGAGTTGATAGCAGAGTAG", "PBM binding z-score": 3.07},
      {"sequence": "TCTTGTAAATCAGCAGGTTAAGAAAGCTGGCCAA", "PBM binding z-score": 0.924},
      {"sequence": "GCTAGCAGACCATTTGGGTCACTCAATGACGGGC", "PBM binding z-score": -0.303},
      {"sequence": "CGTCAAAGTTCAAGGTAACGTAGCAGAAAGCAGC", "PBM binding z-score": 4.38},
      {"sequence": "GCTAGTTGGCCAGTAAAAGGTCACACACCGGTCG", "PBM binding z-score": 0.252},
      {"sequence": "TAGCCTAGGTCATGCGGGCAAGTATAGTGTCGGC", "PBM binding z-score": 0.563},
      {"sequence": "ATATGTAGGTTAAGGGTCATCCAGGTTGGTTCGC", "PBM binding z-score": 1.99},
      {"sequence": "CCTACTGGGCCAAAAAGGTCATTGCTGCCGATAA", "PBM binding z-score": 0.7},
      {"sequence": "GCTAGTTGGTCAGTAAAAGGTCACACGCCGGTCG", "PBM binding z-score": 0.626},
      {"sequence": "GCTCGGAGGACATGGTCAGAGCTTTGTCCGTAGA", "PBM binding z-score": -0.383},
      {"sequence": "TCATATAGGTAAAATGTGAAAGTCGGTGTGGTAA", "PBM binding z-score": 1.45},
      {"sequence": "CTCGAAAGTTCGTGCTCAGGTGAGTATACCAAAC", "PBM binding z-score": 2.83},
      {"sequence": "CGTCAAAGTTCAACTAAGGAAACGTAAAGCACGC", "PBM binding z-score": 4.6},
      {"sequence": "AGGATGAGGTTAAGATCAGGGAAACAGAATACAT", "PBM binding z-score": 0.731},
      {"sequence": "CCTATTAGTTGACCATCAGGGCAACCGAAGCTCG", "PBM binding z-score": 0.518},
      {"sequence": "CCGAGTAGGTTATGAGGCATTCAGGCAACGGTGA", "PBM binding z-score": 0.178},
      {"sequence": "TGAATGAGGTTATAAGATCAGGTAACGTTGCAAA", "PBM binding z-score": 0.758},
      {"sequence": "TAGCCTAGGTCATGGACCAGTATACCACGCGAAC", "PBM binding z-score": 0.316},
      {"sequence": "GCTAGCAGGCCATTTGGGTCACTCGATGACGGGC", "PBM binding z-score": 0.253},
      {"sequence": "ACTAGTTTGTCAGCTGAGGTCACACACAATTCGG", "PBM binding z-score": 1.98},
      {"sequence": "TCTAGCAGGCCAGAGGGTCCCTCAAGAGGTACGG", "PBM binding z-score": -0.214},
      {"sequence": "GCTATTAGTTGAAAGGGCAACCAAATGATTCTCG", "PBM binding z-score": 1},
      {"sequence": "CGAACTAGGTCATGCAGGACAGTGAATACATTGA", "PBM binding z-score": 1.87},
      {"sequence": "CCTAGCAGGTCAGGGTCACTCAAGCATTTCGCTT", "PBM binding z-score": 1.94},
      {"sequence": "AGAATGAGGTTCTTAAGATCAGGGAATTGCGGTC", "PBM binding z-score": 0.301},
      {"sequence": "TTACCAAGGTAAAGGTCGTTGATCCCTCTGTAGA", "PBM binding z-score": 0.533},
      {"sequence": "GCTTACGGGTCAAAGGTAATAGCATGAATAGAAT", "PBM binding z-score": 1.97},
      {"sequence": "TCATATAGGTAATATAGGTGAAAGTCGGCATCTA", "PBM binding z-score": 1.2}
    ]},
    {"system": "RXRa homodimer (NR concentration 180 nM)", "test": "PBM binding z-score (relative to random genomic background probes); higher = stronger binding; sequences stand for … in GC…GCGATTGACAGCGTAGAATGAAGG", "in_short": "as §1", "values": [
      {"sequence": "CCAGACAGGTGAGAAGGTCACTCAGCCTCGATTA", "PBM binding z-score": 3.76},
      {"sequence": "ATAGGTAGGTTATCGGGTCATTCAGTTTGCGCAT", "PBM binding z-score": 3.29},
      {"sequence": "CCCTACGGGTCAAGGTTATAGCACGGGTGGTACG", "PBM binding z-score": 5.35},
      {"sequence": "ATCGAAATGTCGACGAGGTGAGTATACACCGTTT", "PBM binding z-score": 0.492},
      {"sequence": "ATACCAAGGTGATCGTGAGGTCGTTGAGACTAAC", "PBM binding z-score": 1.66},
      {"sequence": "CCGACTGGGGCAAAGGTTAGCATACTCAGTACGA", "PBM binding z-score": 2.79},
      {"sequence": "CCTTACGGGTCACTGACAGGGTATAGCATTTGGA", "PBM binding z-score": 4.55},
      {"sequence": "CGTCTAAGGTCAATGCTAGGTCAGTGAAAGCATT", "PBM binding z-score": 6.12},
      {"sequence": "ATCGAAAGGTCGTGAGGTGAGTATGCAGAAAGGC", "PBM binding z-score": 5.27},
      {"sequence": "CCTGCTAGGTCATGATCAGCTAATCTACAGTATG", "PBM binding z-score": 2.85},
      {"sequence": "ATCTCTAGGTCACAAGTTCAGTGAAAGAGAGGAC", "PBM binding z-score": 4.04},
      {"sequence": "TAGCCTAGGTCATTCATGGGCCAGTATAGAAAGC", "PBM binding z-score": 3.2},
      {"sequence": "AGAACGAGTGCACGCTGAGTTGATAGCAGAGTAG", "PBM binding z-score": 0.384},
      {"sequence": "TCTTGTAAATCAGCAGGTTAAGAAAGCTGGCCAA", "PBM binding z-score": 0.361},
      {"sequence": "GCTAGCAGACCATTTGGGTCACTCAATGACGGGC", "PBM binding z-score": 0.514},
      {"sequence": "CGTCAAAGTTCAAGGTAACGTAGCAGAAAGCAGC", "PBM binding z-score": 4.75},
      {"sequence": "GCTAGTTGGCCAGTAAAAGGTCACACACCGGTCG", "PBM binding z-score": 5.46},
      {"sequence": "TAGCCTAGGTCATGCGGGCAAGTATAGTGTCGGC", "PBM binding z-score": 3.03},
      {"sequence": "ATATGTAGGTTAAGGGTCATCCAGGTTGGTTCGC", "PBM binding z-score": 6.92},
      {"sequence": "CCTACTGGGCCAAAAAGGTCATTGCTGCCGATAA", "PBM binding z-score": 4.99},
      {"sequence": "GCTAGTTGGTCAGTAAAAGGTCACACGCCGGTCG", "PBM binding z-score": 5.46},
      {"sequence": "GCTCGGAGGACATGGTCAGAGCTTTGTCCGTAGA", "PBM binding z-score": -0.444},
      {"sequence": "TCATATAGGTAAAATGTGAAAGTCGGTGTGGTAA", "PBM binding z-score": 0.646},
      {"sequence": "CTCGAAAGTTCGTGCTCAGGTGAGTATACCAAAC", "PBM binding z-score": 1.01},
      {"sequence": "CGTCAAAGTTCAACTAAGGAAACGTAAAGCACGC", "PBM binding z-score": 4.94},
      {"sequence": "AGGATGAGGTTAAGATCAGGGAAACAGAATACAT", "PBM binding z-score": 2.55},
      {"sequence": "CCTATTAGTTGACCATCAGGGCAACCGAAGCTCG", "PBM binding z-score": 0.205},
      {"sequence": "CCGAGTAGGTTATGAGGCATTCAGGCAACGGTGA", "PBM binding z-score": 0.451},
      {"sequence": "TGAATGAGGTTATAAGATCAGGTAACGTTGCAAA", "PBM binding z-score": 1.87},
      {"sequence": "TAGCCTAGGTCATGGACCAGTATACCACGCGAAC", "PBM binding z-score": 3.56},
      {"sequence": "GCTAGCAGGCCATTTGGGTCACTCGATGACGGGC", "PBM binding z-score": 0.666},
      {"sequence": "ACTAGTTTGTCAGCTGAGGTCACACACAATTCGG", "PBM binding z-score": 4.13},
      {"sequence": "TCTAGCAGGCCAGAGGGTCCCTCAAGAGGTACGG", "PBM binding z-score": -0.191},
      {"sequence": "GCTATTAGTTGAAAGGGCAACCAAATGATTCTCG", "PBM binding z-score": 1.26},
      {"sequence": "CGAACTAGGTCATGCAGGACAGTGAATACATTGA", "PBM binding z-score": 2.67},
      {"sequence": "CCTAGCAGGTCAGGGTCACTCAAGCATTTCGCTT", "PBM binding z-score": 5.24},
      {"sequence": "AGAATGAGGTTCTTAAGATCAGGGAATTGCGGTC", "PBM binding z-score": -0.00148},
      {"sequence": "TTACCAAGGTAAAGGTCGTTGATCCCTCTGTAGA", "PBM binding z-score": 2.7},
      {"sequence": "GCTTACGGGTCAAAGGTAATAGCATGAATAGAAT", "PBM binding z-score": 6.87},
      {"sequence": "TCATATAGGTAATATAGGTGAAAGTCGGCATCTA", "PBM binding z-score": 0.79}
    ]}
  ]
}
